This is an account of results in PubChem BioAssay (EPA / NIEHS).

Test [1] in a line: ACEA_ER_80hr: ACEA Biosciences xCELLigence Real-Time Cell Analysis on Estrogen Receptor Agonism for Proliferation (AID 2282667; active = hit-call score of the fitted dose curve at least 0.9, where 1 is the maximum). To be noted: T47D proliferation, impedance (xCELLigence), 80 h. The method in brief: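 T47D human breast cells were seeded on electrode plates, monitored overnight, then exposed continuously to compounds in eight-point 1:4 dilutions from 100 uM (max 0.5% DMSO). Impedance-based growth was read at 80 h, fitted upward relative to DMSO.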

Test [2] is described as follows: ATG_CRE_CIS: Attagene CIS-FACTORIAL HepG2 Assay for human cAMP Responsive Element (CRE) binding protein 3 (AID 2282926). To be noted: HepG2 CRE cis-reporter, Attagene multiplexed mRNA; actives raise or lower the signal. The method in brief: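 Capillary electrophoresis of 6-FAM-labelled, HpaI-digested PCR products quantified reporter transcripts. These came from HepG2 transiently transfected with cis-element reporters and exposed to test chemicals for 24 hours, with DMSO defining baseline activity.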

Test [3] concerns the target CCAAT/enhancer-binding protein beta (Homo sapiens) (UniProt P17676). The test is described as follows: ATG_C_EBP_CIS: Attagene CIS-FACTORIAL HepG2 Assay for human CCAAT/Enhancer Binding Protein (C/EBP) beta (AID 2282927). To be noted: HepG2 Attagene cis-factorial transcription factor reporter; actives raise or lower the signal. The method in brief:
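HepG2 transiently transfected with multiplexed reporter units under cis-regulatory promoters reporting endogenous C/EBPb activity. After 24 h exposure, reporter mRNA assayed by RT-PCR, fluorescent labelling, HpaI digestion and capillary electrophoresis; bidirectional fitting versus DMSO.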

Test [4] can be described thus: ATG_CMV_CIS: Attagene CIS-FACTORIAL HepG2 Assay for human CMV (Internal Marker) (AID 2282928).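 Also: endpoint acts as a background internal control marker rather than a target.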 The following applies: HepG2 CMV promoter reporter, transcription factor profiling; actives raise or lower the signal. The method, boiled down: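 Reporter transcripts from transfected HepG2 cells are isolated after 24 h of chemical dosing, reverse-transcribed and amplified. Fragments labeled with 6-FAM are cut with HpaI and quantified by capillary electrophoresis; DMSO defines baseline.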

A short description of test [5]: ATG_DR4_LXR_CIS: Attagene CIS-FACTORIAL HepG2 Assay for human Liver X Receptor (LXR), DR4 submotif (AID 2282929). To be noted: HepG2 Attagene DR4 cis-reporter, mRNA transcription; actives raise or lower the signal. The method in brief: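 HepG2 cells were transiently transfected with multiple cis-regulated reporter units and dosed for 24 hours. The DR4 reporter mRNA was quantified by RT-PCR, 6-FAM labelling and capillary electrophoresis. Bidirectional fits used DMSO as baseline.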

The target in test [6] is Aryl hydrocarbon receptor (Homo sapiens) (UniProt P35869). In words: ATG_Ahr_CIS: Attagene CIS-FACTORIAL HepG2 Assay for human Aryl Hydrocarbon Receptor (Ahr) (AID 2282930). To be noted: HepG2 AhR cis-factorial reporter transcription; actives raise or lower the signal. The method in brief: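 HepG2 cells transiently transfected with cis-element-driven multiplexed reporter units; endogenous AhR activity read as reporter mRNA 24 h after dosing, via RT-PCR, 6-FAM labelling, HpaI digestion and capillary electrophoresis. Bidirectional fit relative to DMSO.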
Aryl hydrocarbon receptor (Homo sapiens), sequence (P35869 whole entry, looked up): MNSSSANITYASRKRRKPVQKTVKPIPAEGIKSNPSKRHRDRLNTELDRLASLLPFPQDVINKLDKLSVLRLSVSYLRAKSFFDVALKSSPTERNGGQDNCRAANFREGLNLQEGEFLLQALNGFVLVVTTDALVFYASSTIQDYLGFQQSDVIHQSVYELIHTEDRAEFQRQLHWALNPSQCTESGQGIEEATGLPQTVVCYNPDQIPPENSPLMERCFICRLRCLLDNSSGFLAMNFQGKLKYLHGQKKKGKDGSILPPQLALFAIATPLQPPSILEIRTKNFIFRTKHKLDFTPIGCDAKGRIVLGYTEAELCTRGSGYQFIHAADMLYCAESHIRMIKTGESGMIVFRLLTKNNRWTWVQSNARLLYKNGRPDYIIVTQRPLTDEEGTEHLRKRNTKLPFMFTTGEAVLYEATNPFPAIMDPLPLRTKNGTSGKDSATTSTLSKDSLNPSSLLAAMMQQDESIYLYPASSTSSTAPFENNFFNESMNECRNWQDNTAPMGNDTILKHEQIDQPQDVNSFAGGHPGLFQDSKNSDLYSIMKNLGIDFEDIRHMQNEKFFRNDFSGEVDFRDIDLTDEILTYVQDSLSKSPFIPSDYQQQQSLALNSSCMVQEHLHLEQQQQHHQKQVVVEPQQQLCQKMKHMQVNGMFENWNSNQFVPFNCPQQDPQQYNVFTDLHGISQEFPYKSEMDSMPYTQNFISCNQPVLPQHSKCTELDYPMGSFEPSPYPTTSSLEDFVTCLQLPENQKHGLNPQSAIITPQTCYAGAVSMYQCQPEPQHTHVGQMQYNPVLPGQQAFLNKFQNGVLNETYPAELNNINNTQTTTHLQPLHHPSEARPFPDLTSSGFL

Test [7] is described as follows: ATG_BRE_CIS: Attagene CIS-FACTORIAL HepG2 Assay for human Bone Morphogenetic Protein (BMP) Response Element (BRE) (AID 2282933). The following applies: HepG2 BMP response element reporter, Attagene transcription factor profiling; actives raise or lower the signal. The method, boiled down:
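Multiplexed cis-reporter assay, HepG2, 24 h exposure. mRNA from reporter units quantified via RT-PCR/CE; DMSO baseline; bidirectional curve fit.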

The target of test [8] is Retinoic acid receptor alpha (Homo sapiens) (UniProt P10276). The test is described as follows: ATG_DR5_RAR_CIS: Attagene CIS-FACTORIAL HepG2 Assay for human Retinoic Acid Receptor Alpha (RARE), DR5 submotif (AID 2282934).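 As to AC50: reporter responds to endogenous RAR alpha beta and gamma in HepG2 not RARA alone.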 The following applies: HepG2 Attagene cis-factorial RARE DR5 reporter, mRNA; actives raise or lower the signal. The method, boiled down:
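HepG2 cells transiently transfected with multiplexed reporter units; DR5 cis-element drives reporter through endogenous transcription factors. After 24 h dosing, reporter mRNA quantified by RT-PCR, fluorescent labeling, HpaI digestion and capillary electrophoresis; bidirectional fitting versus DMSO.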

Test [9] addresses Transcription factor E2F1 (Homo sapiens) (UniProt Q01094). The test is described as follows: ATG_E2F_CIS: Attagene CIS-FACTORIAL HepG2 Assay for human E2F Transcription Factor 1 (AID 2282935). The following applies: HepG2 Attagene cis-reporter, E2F reporter RNA transcripts; actives raise or lower the signal. The method, boiled down:
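Transient MRTU transfection of HepG2; 24 h compound exposure; RNA → oligo(dT) RT → PCR → FAM label → HpaI cut → CE fluorescence. Gain/loss of signal fit against DMSO.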

A short description of test [10]: ATG_E_Box_CIS: Attagene CIS-FACTORIAL HepG2 Assay for human Enhancer Box (E-box) (AID 2282936). The following applies: HepG2 E-box cis-reporter transcription, actives raise or lower the signal. The method in brief: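 Transiently transfected HepG2, endogenous TF-driven reporters, 24 h dosing. Readout: RT-PCR plus capillary electrophoresis of fluorescent reporter fragments. Gain or loss of signal fitted bidirectionally against DMSO baseline.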

Test [11] is described as follows: ATG_EGR_CIS: Attagene CIS-FACTORIAL HepG2 Assay for human Early Growth Response 1 (EGR1) (AID 2282938). The following applies: HepG2 Attagene CIS-FACTORIAL EGR reporter mRNA; actives raise or lower the signal. The method, boiled down:
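HepG2 cells transiently transfected with cis-element-driven multiplexed reporter units, dosed for 24 h. EGR1-element reporter mRNA quantified by RT-PCR, 6-FAM labelling, HpaI digestion and capillary electrophoresis; bidirectional fit versus DMSO.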

Test [12] in a line: ATG_M_19_CIS: Attagene CIS-FACTORIAL HepG2 Assay for M19 Transcription Factor (Internal Marker) (AID 2282939). The following applies: HepG2 Attagene CIS-FACTORIAL M19 internal marker reporter; actives raise or lower the signal. The method in brief:
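Signals come from fluorescence of labelled reporter-specific PCR fragments resolved by capillary electrophoresis, following 24 h treatment of HepG2 cells transfected with cis-promoter reporter units; activity was fitted in both directions relative to DMSO.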

The nature of test [13]: ATG_ERE_CIS: Attagene CIS-FACTORIAL HepG2 Assay for Estrogen Response Element (ERE) (AID 2282940). To be noted: HepG2 ERE cis-reporter, Attagene RNA transcript; actives raise or lower the signal. The method in brief: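 Fluorescence of capillary-separated, FAM-labelled reporter cDNA fragments indicates reporter mRNA levels in HepG2 cells exposed to chemicals for 24 h. Transient transfection with cis-regulated units; data fitted in both directions against DMSO.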

Test [14] in a line: ATG_Ets_CIS: Attagene CIS-FACTORIAL HepG2 Assay for human Erythroblast Transformation Specific (ETS) (AID 2282941). To be noted: HepG2 ETS cis-reporter transcription, actives raise or lower the signal. The method in brief:
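Bidirectional fit versus DMSO of reporter mRNA signal, detected by RT-PCR and capillary electrophoresis in HepG2 cells transiently transfected with cis-element reporters and dosed 24 h.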

Test [15] concerns the target Hepatocyte nuclear factor 3-beta (Homo sapiens) (UniProt Q9Y261). The test is described as follows: ATG_FoxA2_CIS: Attagene CIS-FACTORIAL HepG2 Assay for human Forkhead box A2 (FOXA2) (AID 2282942). The following applies: HepG2 cis-reporter transcription factor activity, 24 h; actives raise or lower the signal. The method, boiled down: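 HepG2 transiently transfected with a multiplexed cis-promoter reporter library read endogenous FOXA2 activity. After 24 h compound exposure, reporter mRNA was quantified by RT-PCR, HpaI digestion and capillary electrophoresis. Bidirectional fit against DMSO.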

Test [16] is described as follows: ATG_FoxO_CIS: Attagene CIS-FACTORIAL HepG2 Assay for human Forkhead box O (FoxO) (AID 2282943). The following applies: HepG2 Attagene cis-reporter, FoxO element, mRNA; actives raise or lower the signal. The method in brief: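 HepG2 cells transiently transfected with cis-element-driven reporter units report endogenous FoxO activity. After 24 h chemical exposure, reporter mRNA quantified by RT-PCR, fluorescent labeling, HpaI digestion and capillary electrophoresis; bidirectional fit versus DMSO.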

The nature of test [17]: ATG_M_61_CIS: Attagene CIS-FACTORIAL HepG2 Assay for M61 Transcription Factor (Internal Marker) (AID 2282937). The following applies: HepG2 Attagene CIS-FACTORIAL M61 internal marker reporter; actives raise or lower the signal. The method in brief:
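HepG2 cells transiently transfected with multiplexed cis-promoter reporter units reporting endogenous transcription factor activity, measured 24 h after dosing. Reporter mRNA quantified by RT-PCR and capillary electrophoresis; bidirectional fit against DMSO baseline.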

Test [18] in a line: ATG_AP_1_CIS: Attagene CIS-FACTORIAL HepG2 Assay for human Activator Protein 1 (AP-1) (AID 2282931). The following applies: HepG2 Attagene cis-factorial AP-1 reporter mRNA; actives raise or lower the signal. The method, boiled down: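 HepG2 cells transiently transfected with cis-element-driven reporter transcription units, dosed for 24 hours. Reporter mRNA measured by RT-PCR, 6-FAM labelling, HpaI digestion and capillary electrophoresis. Bidirectional fitting against DMSO baseline.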

A short description of test [19]: ATG_GATA_CIS: Attagene CIS-FACTORIAL HepG2 Assay for human GATA Binding Protein (AID 2282944). The following applies: HepG2 GATA cis-element reporter, Attagene multiplex mRNA; actives raise or lower the signal. The method in brief: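 After transfecting HepG2 cells with multiple cis-regulated reporter units, chemicals are dosed for 24 h; isolated RNA undergoes RT-PCR and fluorescent labeling before capillary electrophoresis, with activity expressed against DMSO.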

Test [20] in a line: ATG_AP_2_CIS: Attagene CIS-FACTORIAL HepG2 Assay for human Activator Protein 2 (AP-2) (AID 2282932). The following applies: HepG2 AP-2 cis-reporter, Attagene transcription factor profiling; actives raise or lower the signal. The method, boiled down: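 Read-out: fluorescent reporter mRNA via RT-PCR and capillary electrophoresis, 24 h post-dose in transiently transfected HepG2. Endogenous factors drive cis-promoter reporters; gain or loss of signal fitted bidirectionally against DMSO.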

For orientation: AC50 means the midpoint of the concentration-response curve, whichever way the signal moves.

Records with an inconclusive call do not appear. Active and inactive are the calls of the source. The calls were made as follows, unless noted: active = hit-call score of the fitted dose curve at least 0.9, where 1 is the maximum; inactive = score below 0.9.

Hepatocyte nuclear factor 3-beta (Homo sapiens), sequence (Q9Y261 whole entry, looked up): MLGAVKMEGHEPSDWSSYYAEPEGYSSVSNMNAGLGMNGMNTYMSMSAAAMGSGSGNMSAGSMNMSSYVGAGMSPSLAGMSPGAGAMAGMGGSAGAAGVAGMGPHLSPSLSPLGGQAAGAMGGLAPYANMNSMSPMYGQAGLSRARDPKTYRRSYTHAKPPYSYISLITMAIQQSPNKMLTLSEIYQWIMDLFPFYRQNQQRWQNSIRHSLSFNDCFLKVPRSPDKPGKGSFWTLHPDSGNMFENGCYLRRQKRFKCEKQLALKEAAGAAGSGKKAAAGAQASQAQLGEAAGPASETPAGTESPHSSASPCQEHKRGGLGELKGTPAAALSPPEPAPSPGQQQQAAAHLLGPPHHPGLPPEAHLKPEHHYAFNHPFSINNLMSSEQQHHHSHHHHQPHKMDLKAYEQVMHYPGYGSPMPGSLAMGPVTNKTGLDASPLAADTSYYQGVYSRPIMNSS
Retinoic acid receptor alpha (Homo sapiens), sequence (P10276 whole entry, looked up): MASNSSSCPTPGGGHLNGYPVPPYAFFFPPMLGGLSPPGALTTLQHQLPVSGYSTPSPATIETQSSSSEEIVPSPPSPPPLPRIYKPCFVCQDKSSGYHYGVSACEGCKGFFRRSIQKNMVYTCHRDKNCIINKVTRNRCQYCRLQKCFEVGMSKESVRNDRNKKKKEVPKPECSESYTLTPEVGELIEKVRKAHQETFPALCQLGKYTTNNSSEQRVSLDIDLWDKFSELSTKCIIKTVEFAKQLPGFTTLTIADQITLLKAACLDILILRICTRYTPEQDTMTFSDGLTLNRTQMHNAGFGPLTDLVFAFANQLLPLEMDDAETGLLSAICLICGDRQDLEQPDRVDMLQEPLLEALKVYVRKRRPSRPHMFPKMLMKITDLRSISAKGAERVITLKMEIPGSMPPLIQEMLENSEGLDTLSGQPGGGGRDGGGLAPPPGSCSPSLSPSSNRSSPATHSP
Transcription factor E2F1 (Homo sapiens), sequence (Q01094 whole entry, looked up): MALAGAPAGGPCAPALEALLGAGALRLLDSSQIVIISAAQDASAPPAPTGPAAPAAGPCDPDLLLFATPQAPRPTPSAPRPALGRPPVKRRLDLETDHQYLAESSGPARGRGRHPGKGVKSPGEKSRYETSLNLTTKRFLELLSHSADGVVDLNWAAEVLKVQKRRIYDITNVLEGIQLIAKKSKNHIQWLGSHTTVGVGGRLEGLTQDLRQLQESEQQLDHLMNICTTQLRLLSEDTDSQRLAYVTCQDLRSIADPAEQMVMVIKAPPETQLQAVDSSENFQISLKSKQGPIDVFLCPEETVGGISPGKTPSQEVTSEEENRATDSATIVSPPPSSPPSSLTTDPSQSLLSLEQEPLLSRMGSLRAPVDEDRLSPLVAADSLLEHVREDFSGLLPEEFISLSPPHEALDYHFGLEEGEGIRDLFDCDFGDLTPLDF
CCAAT/enhancer-binding protein beta (Homo sapiens), sequence (P17676 whole entry, looked up): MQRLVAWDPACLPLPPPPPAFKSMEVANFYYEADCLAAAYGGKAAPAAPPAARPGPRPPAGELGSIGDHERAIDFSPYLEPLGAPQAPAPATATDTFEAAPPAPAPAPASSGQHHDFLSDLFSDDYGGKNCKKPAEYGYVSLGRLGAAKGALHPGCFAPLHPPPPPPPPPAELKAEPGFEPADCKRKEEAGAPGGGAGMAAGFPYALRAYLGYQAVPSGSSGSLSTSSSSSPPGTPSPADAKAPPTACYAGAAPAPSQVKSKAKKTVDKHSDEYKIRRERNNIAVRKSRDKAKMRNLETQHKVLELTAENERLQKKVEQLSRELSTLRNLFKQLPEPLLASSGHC

As for `CC(C)(C)C(=O)C1C(=O)c2ccccc2C1=O`, the concentration at half-maximal activity (AC50) in [1] was 10.4 µM (active); in [2], 57.9 µM (active); in test [4], 30.1 µM (active); in [6], 34.6 µM (active); in test [8] it was 31.9 µM (active). Further, the result in test [3], in test [5], in test [7], in test [9], in [10] and in [11] was inactive. Further, the compound was classed as inactive in [12], in test [13], in test [14], in test [15] and in [16].

Consider `CC1=CCC(=O)O1`, for which the call in [1], in [2], in [3], in [4], in test [5] and in [6] was inactive. Moreover, the outcome in test [7], in [8], in [9], in test [10], in test [17] and in [11] was inactive. Moreover, the outcome in [12], in test [14], in test [15] and in test [16] was inactive.

As to `CCN(CC)c1ccc(C=O)cc1`, the AC50 was 0.0998 µM (active) in test [1] and 26 µM (active) in test [14]. Further, the result in test [2], in [3], in test [4], in test [5], in [18] and in test [7] was inactive. Besides, the compound was called inactive in test [8], in test [9], in test [10], in [17], in test [11] and in [13]. The compound was classed as inactive in test [15], in test [16] and in test [19].

As for `CCCCCCCC/C=C\CCCCCCCC(=O)N(C)CC(=O)O`, the compound was called inactive in test [1], in test [2], in test [3], in test [4], in [5] and in [18]. For the same compound, the outcome in [20], in test [7], in test [8], in test [9], in test [10] and in test [17] was inactive. Further, the result in test [11], in test [12], in [13], in test [14], in test [15] and in test [16] was inactive. The compound was called inactive in [19].
